Experimental findings from ChEMBL document CHEMBL4513216, “Probing the Open Global Health Chemical Diversity Library for Multistage-Active Starting Points for Next-Generation Antimalarials” (ACS Infect Dis, 2020) are described below.

Hit rate of the full screen: of about 69,000 compounds, about 8,600 (12%) showed an effect of 50% or more. This is one part of a sample in which strong results are shown more often than they occur.

This test has as its system Plasmodium berghei. In words: Screen against P. berghei liver stage (PbLuc), transformed with Luciferase, at 10uM. The format is functional, HepG2. The conditions noted are these: tested at 10 uM.
For the compound `c1ccc(CN2CCC(Cc3noc(C4CC4)n3)CC2)cc1`, the INHIBITION is 28.8%.
The figure for `Cc1nc(Nc2cnccn2)cc(C2CCCN2)n1` (stereo unspecified) is 34.9%; for `Cc1nc(C)n(CC2CCCN2Cc2ncc(C(C)(C)C)o2)n1` (stereo unspecified) it is 63.5%.
`CN(C(=O)CSc1ncc[nH]1)C1CC1`: the INHIBITION was found to be 53.9%.
In the case of `O=C(CSCCN1CCOCC1)N1CCCCCC1` it was 44.1%; in that of `CC(=O)N1CC[C@@H]2O[C@@H](COCc3csc(C)n3)CC[C@@H]21`, 6.6%.
In the case of `Cc1ccc(NC2CCN(C(=O)CCn3nc(C)cc3C)CC2)nn1` it was 15.4%; in that of `Cc1ccc(CN2C[C@@H]3CN(C(=O)c4cccn4C)C[C@@H]3C2)cc1`, 8.74%.
In the case of `CCN(CC)Cc1ccc(C(=O)N2CCCC2Cn2cccn2)o1` (stereo unspecified) it was 4.05%; in that of `COc1c(CNCc2ccnc(N3CCOCC3)c2)c(C)nn1C`, 19.4%; in that of `COc1cccc(OCc2cc(C(=O)NC[C@@H]3CCCN3)n[nH]2)c1`, 14.9%.
Consider `CCCn1nccc1NC(=O)CN1CCCC1c1cccn1C` (stereo unspecified), for which the INHIBITION worked out at 25.1%.
The figure for `CCCNC(=O)C1CCN(Cc2csc(C(C)C)n2)CC1` is 42%; for `O=C1C[C@@H]2CC[C@H](CN1)N2c1cc(-c2ccccc2F)nc2ccnn12` it is -7.53%.
On to `CC(C)NC(=O)O[C@H]1COCCN(c2nc3ccccc3s2)C1`, for which the INHIBITION is reported as -1.12%.
The figure for `CCN(C)S(=O)(=O)N(Cc1cscn1)c1ccccc1` is 66.4%; for `CC[C@@H]1N(Cc2ccc(C)o2)CCC[C@]12CCC(=O)N2CCOC` it is 29.3%.
In the case of `CC(=O)N1[C@H](Cn2cncn2)C[C@@H]2CN(Cc3ccccn3)CC[C@@H]21` it was 34.1%; in that of `Cc1ccc(C(=O)N2C[C@H]3CCCC(OCc4cccnc4)[C@H]3C2)cn1` (stereo partly specified), 27.6%.
For the compound `Cc1noc([C@@H]2C[C@H]3OCC[C@H]3N(S(=O)(=O)c3cccnc3)C2)n1`, the INHIBITION was found to be 30.1%.
Take `COc1cccc(N2CCN(C(=O)c3noc4c3CCCCC4)CC2)c1`: the INHIBITION amounted to 10.1%.
In the case of `CN(C)C(=O)CN1CCc2ncnc(C3CC3)c2CC1` it was 48.4%; in that of `COc1ccc(CNCC(C)Oc2ccccn2)cc1Cl` (stereo unspecified), 17%.
In the case of `Cc1nc2ccccn2c1CC(=O)N[C@@H]1CC[C@@H](N2CCOCC2)[C@@H]1O` it was 52%.
In the case of `CCOc1cc(C)nc(N2CCN(C(=O)CC)CC2)n1` it was 8.25%.
Consider `CC1(C)[C@@H]2CC=C(CN3CCCn4nc(CCC(=O)O)cc4C3)[C@H]1C2`, for which the INHIBITION is listed as 59.1%.
The figure for `CCCn1ncc(CN(CCN(C)C)Cc2ccsc2)c1C` is 57.5%; for `CC(NC(=O)N(C)CCCOc1ccccc1)c1nncn1C` (stereo unspecified) it is 0.914%; for `Nc1nc(CNc2ncnc3c2CCN(Cc2ccoc2)CC3)cs1` it is 51.8%.
The figure for `CN(CC1CCCO1)c1nc(-c2cccnc2)nc2c1CCNCC2` (stereo unspecified) is 7.43%; for `OC1(CN2CCCC2)CCCN(c2ncnc3[nH]cnc23)C1` (stereo unspecified) it is 13.9%.
The figure for `CN(CC1COc2ccccc2O1)C(=O)CCn1cncn1` (stereo unspecified) is 44.05%; for `CC(C)c1csc(C2CCCN(C(=O)Cn3ccccc3=O)C2)n1` (stereo unspecified) it is 9.25%.
Consider `CSc1ccc(CNC(c2ccccc2F)c2nccn2C)cc1` (stereo unspecified), for which the INHIBITION is on record as -27.24%.
In the case of `O=S(=O)(c1cnccc1N1CCN(CCO)CC1)N1CCOCC1` it was 36.8%.
On to `Cn1cnnc1S(=O)(=O)C1CCN(S(=O)(=O)c2ccc(F)c(Cl)c2)CC1`, for which the INHIBITION is given as 81.9%.
The figure for `O=C(c1cnc2ccc(F)cc2c1NCc1ccco1)N1CCCCC1` is -6.73%.
In the case of `CCOc1ccc(Cl)c(C(=O)N2CCCC(N3CCCC3)C2)n1` (stereo unspecified) it was 23.3%; in that of `CCC(=O)N1CCCc2c(cnn2C)C1`, -5.452%; in that of `CS(=O)(=O)N1CCC(c2nnc3ccc(C(=O)NC4CCC4)cn23)C1` (stereo unspecified), 37.3%.
The figure for `Cc1noc(C)c1CN(C)C(=O)c1ccc(C(F)(F)F)nc1` is -9.37%; for `CC(NCc1ccccc1Cl)c1ccc2[nH]c(=O)[nH]c2c1` (stereo unspecified) it is 40.9%; for `CN(C)C(=O)c1ccc(C(C(=O)O)N(C)Cc2ccccc2Cl)cc1` (stereo unspecified) it is 44.3%.
With `Cc1cc(N(C)C)nc(NCCn2cccn2)n1`, the INHIBITION was -24.4%.
In the case of `CCOc1ccc(C(F)(F)F)cc1NCc1cc(C)on1` it was 64.7%.
In the case of `Cc1nc(C)n(CC2CCCN2Cc2nc(N)c3ccccc3n2)n1` (stereo unspecified) it was 59.7%.
The figure for `Cc1ccc(NC2CCN(C(=O)c3ccc(F)c(C)c3)CC2)nn1` is 47.1%; for `CCN1CCC(CC(=O)NCCc2nc(O)cc(O)n2)CC1` it is -16.3%.
In the case of `O=C(Nc1cnccn1)[C@@H]1COC[C@H]2CN(c3ncc(F)cn3)C[C@H]21`, the INHIBITION is -22.7%.
The figure for `O=C(c1cc(-c2cccs2)cs1)N1CCOCC1` is -132%; for `Cc1oncc1C(=O)NCc1cc(=O)n2c(n1)CN(C)CCC2` it is 16.5%.
In the case of `COc1ccccc1N1CC(NC(=O)c2cc(C(C)C)nn2C)CC1=O` (stereo unspecified) it was 69.4%; in that of `c1ccc2oc(CN3CCOC(Cn4cccn4)C3)nc2c1` (stereo unspecified), -51.5%; in that of `CO[C@H]1CCN(Cc2cnn(C)c2)[C@@H]2CN(Cc3cccnc3)C[C@H]12`, 0%.
Turning to `CCn1ncc(NC(=O)CCn2ncc3c(Cl)cccc32)c1C`, the INHIBITION was 9.32%.
The figure for `Cc1noc(C)c1CN1CCO[C@H]2CN(Cc3cccnc3)C[C@H]21` is 14.6%; for `Cc1ccccc1C1CCN(CCn2cc(-c3cccc(O)c3)nn2)C1` (stereo unspecified) it is 59.3%; for `O=C1CC(c2ccc(F)cc2)c2cnn(C3CCCC3)c2N1` (stereo unspecified) it is 70.2%.
In the case of `c1cc(-c2nccn2CCc2nc3c(s2)CCC3)ccn1` it was 11.6%; in that of `Cc1nn(C)c(N(C)C)c1CNC(C)COc1ccc(F)cc1` (stereo unspecified), -59.4%.
In the case of `COc1ccc(CCN(C)C2CCCN(Cc3noc(C)n3)C2)cc1` (stereo unspecified) it was -42.3%.
For the compound `CCc1cnc2c(c1NCc1cccc(OC)c1)c(=O)n(C)c(=O)n2C`, the INHIBITION is listed as 55.3%.
The figure for `COCCCS(=O)(=O)N1CCN(C(C)(C)CO)CC1` is 27.65%; for `COCCc1noc(-c2cc(Cl)c3c(c2)OCCCO3)n1` it is -119%.
The figure for `O=C(NCCc1cc2nc(-c3ccncc3)ccn2n1)C1CCOCC1` is 17.14%; for `Cc1nc(C)c(C(=O)NCc2nc3cccc(C)c3n2C)o1` it is 88.8%.
